Screens as filed in PubChem BioAssay.
LANA-H2B inh – blockers of LANA interaction with H2A/H2B – biochemical, FP readout, HTS, primary screen. Protein LANA1 (Human herpesvirus 8 type P (isolate GK18)), Q9QR71. cell-free LANA-H2A/H2B peptide, fluorescence polarization. inhibition, % (concentration not given with the values). 0.6% of 320,000 active. AID 2629, 2010; in the data active = inhibition mostly above about 10%, no sharp cut-off; inactive = mostly below about 6.7%
GRK2 inh – compounds blocking aptamer binding on GRK2 – biochemical, human GRK2, bead flow cytometry, HTS, primary screen; FAM-aptamer displacement from GRK2; inhibition of aptamer binding, % at 10 µM; 0.59% of 330,000 active; AID 488847, 2010;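 active = inhibition of aptamer binding above 40%, roughly 3 SD of noise, on plates passing a quality check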;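 also: median bead fluorescence of bound FAM aptamer so fluorescent compounds give negative values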
Pemphigus Ab inh – inhibitors of pemphigus antibody binding to DSG3, primary screen, biochemical, bead-based, flow cytometry, scFv-GFP; AID 588358, 2011; Desmoglein-3 (Homo sapiens), P32926; binding (percent of control), % at 10 µM; 0.48% of 310,000 active; DSG3-coupled beads, scFv-anti-DSG3-GFP binding; hits give low values;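 active = binding more than 3 SD below its plate's average and above zero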;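 also: hits lower antibody fragment binding to DSG3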
Target sequence (P32926 whole entry, looked up, the tested form may be a part): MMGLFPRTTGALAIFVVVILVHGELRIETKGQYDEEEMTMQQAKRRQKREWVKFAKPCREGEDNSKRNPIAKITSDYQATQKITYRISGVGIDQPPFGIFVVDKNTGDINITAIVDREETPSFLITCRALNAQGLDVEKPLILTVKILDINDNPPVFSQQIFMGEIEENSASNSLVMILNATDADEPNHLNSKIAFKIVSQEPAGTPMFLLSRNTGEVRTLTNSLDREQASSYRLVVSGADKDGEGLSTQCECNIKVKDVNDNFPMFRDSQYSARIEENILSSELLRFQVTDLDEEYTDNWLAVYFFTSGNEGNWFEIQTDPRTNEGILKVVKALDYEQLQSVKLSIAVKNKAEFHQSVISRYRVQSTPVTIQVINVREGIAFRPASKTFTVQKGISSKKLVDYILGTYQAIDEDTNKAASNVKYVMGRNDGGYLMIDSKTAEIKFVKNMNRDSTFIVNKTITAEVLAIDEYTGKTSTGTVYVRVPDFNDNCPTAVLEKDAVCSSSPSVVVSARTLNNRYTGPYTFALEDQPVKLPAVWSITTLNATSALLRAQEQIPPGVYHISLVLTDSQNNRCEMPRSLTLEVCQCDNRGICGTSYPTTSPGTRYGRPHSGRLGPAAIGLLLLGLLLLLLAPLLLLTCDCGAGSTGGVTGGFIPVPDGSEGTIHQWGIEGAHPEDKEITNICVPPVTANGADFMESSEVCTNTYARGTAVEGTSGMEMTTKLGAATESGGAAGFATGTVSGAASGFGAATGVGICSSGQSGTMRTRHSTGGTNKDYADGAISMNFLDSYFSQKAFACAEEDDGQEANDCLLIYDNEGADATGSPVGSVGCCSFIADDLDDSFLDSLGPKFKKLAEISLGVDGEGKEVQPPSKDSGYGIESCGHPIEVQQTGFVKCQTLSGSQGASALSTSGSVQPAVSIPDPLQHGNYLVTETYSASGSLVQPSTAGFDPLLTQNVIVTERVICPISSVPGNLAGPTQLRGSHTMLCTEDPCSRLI
VLA-4 inh – inhibition in human VLA-4 binding assay, primary screen, VLA-4 allosteric modulator project, MLPCN library, flow cytometry, VLA-4 expressing cells; 0.2% of 330,000 active; AID 2557, 2010; ligand binding flow cytometry; inhibition, % (about 7 µM as worked out from the volumes in the protocol); Integrin alpha-4 (Homo sapiens), P13612
HDAC3 inhib – HDAC3 deacetylase inhibitors, primary screen, biochemical, fluorescence, cell-free homogeneous | Histone deacetylase 3 (Homo sapiens), O15379 | 0.15% of 320,000 active | inhibition, % at 8.3 µM | recombinant HDAC3, fluorogenic peptide/trypsin coupled; in the data active = inhibition above about 26%, passing the limit was not always enough
PKD1 inh – inhibitors of human PKD1 kinase, biochemical, fluorescence polarization | Serine/threonine-protein kinase D1 (Homo sapiens), Q15139 | PKD1 kinase fluorescence polarization assay | inhibition, % (test concentration not listed) | 0.056% of 200,000 active | AID 797, 2007
GRK2 inh confirm – GRK2 aptamer-displacing inhibitors, retest, confirmation, biochemical, cherry pick 1, bead flow cytometry; shares compounds with GRK2 inh; bead-bound GRK2, FAM-aptamer displacement; aptamer displacement, % at 10 µM; 4% of 2,000 active;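 active = aptamer displacement above 40%, near three times the noise of non-fluorescent compounds, on plates passing quality checks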;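 also: negative values mostly reflect intrinsic compound fluorescence rather than true enhancement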
FAM quench CP1 – counter-screen for GRK2 aptamer inhibitors: fluorescent aptamer quenchers | shares compounds with GRK2 inh | Carboxyfluorescein RNA aptamer on beads, flow cytometry quenching; hits give low values | fluorescence response (% of DMSO), % at 10 µM | 2,000 tested, under 10 active | AID 504580;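 active = compounds that quench the bead-bound fluorescent RNA probe, cutting fluorescence to under half of the solvent control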;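 also: counterscreen run without GRK2 so only probe quenching by compound is measured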
GRK2 CP2 – GRK2 aptamer-displacing inhibitors, hit retest, confirmation, biochemical, cherry pick 2, bead flow cytometry | 360 tested, under 10 active | shares compounds with GRK2 inh | AID 504782, 2011 | bead-bound GRK2, FAM-aptamer displacement | inhibition of aptamer binding, % at 10 µM;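 active = inhibition of aptamer binding above 40%, about triple the noise seen with nonglowing compounds, on plates passing quality control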;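 also: negative values mostly come from compounds that fluoresce themselves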
FAM quench CP2 – quenches fluorescent RNA aptamer, GRK2 hit artifact. AID 588494. carboxyfluorescein RNA aptamer beads, flow cytometry quenching; hits give low values. fluorescence response vs DMSO, % at 10 µM. shares compounds with GRK2 inh. 360 tested, under 10 active;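 active = response vs DMSO under 50%, meaning signal dropped by over half, treated as fluorescence quencher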;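 also: labelled aptamer on streptavidin beads without GRK2 as a quench counter-screen; 100% = bead fluorescence of DMSO wells and lower means quenching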
* marks the source's active call; other numbers are inactive results; x = no result given. Shown are actives, neighbours in structure and some others; about 1.8% of the full set was active somewhere. Rule as the data show it, unless noted: active = inhibition above about 50%; inactive = the rest.

SMILES	LANA-H2B inh	GRK2 inh	Pemphigus Ab inh	VLA-4 inh	HDAC3 inhib	PKD1 inh	GRK2 inh confirm	FAM quench CP1	others
O=C(O)CCn1c(-c2ccccn2)nc2ccccc21	1	27	109	13	-7	x	4	95
Nc1[nH]c(=O)nc2snnc12	x	x	110	x	x	x	x	x
O=C(COC(=O)Cc1ccc(Cl)c(Cl)c1)NCc1ccco1	-1	0	106	-3	x	x	-3	101
Cc1ccc(NC(=O)CCNS(=O)(=O)c2ccc3c(c2)CCC(=O)N3)c(Br)c1	-1	0	106	4	-5	x	x	x
Cc1ccc(S(=O)(=O)N2CCN(C(=O)COC(=O)c3ccccc3OC(F)F)CC2)c(C)c1	x	x	100	x	x	x	x	x
CN1Cc2sc(N)c(C#N)c2CC1(C)C	1	52*	99	-35	-2	-6	3	97
CCN(CCCNC(=O)c1nn(C)c2c1CS(=O)(=O)c1ccccc1-2)Cc1ccccc1	0	0	x	-8	-4	x	x	x
N[C@H]1CONC1=O	3	4	x	-3	-2	x	-1	101
Cc1cc(C)cc(C(=O)NCC(=O)OCC(=O)NCC(F)(F)F)c1	4	96*	92	7	2	-3	3	100
Cc1sc2nc(CN(Cc3ccccc3)C(=O)NC3CCCCC3)[nH]c(=O)c2c1C	-3	30	123	18	5	-9	-2	101
Cc1ccc(CN2CCN(Cc3cnc(N4CCOCC4)s3)CC2CCO)o1 (stereo unspecified)	-1	72*	106	-1	-1	-1	2	95
O=C(CSc1ccccc1)Nc1ccc(-c2nc3ccccc3[nH]2)cc1	5	100*	111	3	-5	-8	x	x	GRK2 CP2=12;FAM quench CP2=101
O=C(COC(=O)COc1ccccc1)NC1CCS(=O)(=O)C1 (stereo unspecified)	2	2	123	9	-10	x	x	x
COCCCNCCOCCOc1ccc(C)cc1Br	x	100*	99	5	x	-1	x	x	GRK2 CP2=-10;FAM quench CP2=101
CCc1ccc(Nc2nnc(SCC(=O)NC(=O)CN3CCCC3=O)s2)cc1	-5	45*	98	6	5	x	19	102
Cc1cccc(NC(=O)CSCC(=O)Nc2ccccc2N2CCCC2)c1	-6	0	107	-3	2	x	x	x
Cc1cc(=O)oc2cc(OC(C(=O)O)c3ccccc3)ccc12 (stereo unspecified)	-7	84*	89	-82	-8	x	-25	214
Cc1noc(C)c1COc1cccc(C(=O)NCc2cccc(Cl)c2)c1	-1	5	99	7	4	-1	-3	100
Cc1cccc(NC(=O)CCS(=O)(=O)c2ccccc2)c1	-1	0	94	2	-3	x	x	x
